# The panel holds about 79,000 compounds, 15% with a hit somewhere; the sample as a whole holds those more often. Activity calls are given as the source filed them. No stated cut-off is given here; in the data, active means growth inhibition above about 70%; inactive means the rest.
# Tests used:
# [1] = NCI Yeast Anticancer Drug Screen. Data for the rad50 strain (AID 155);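 further: 0% = growth of vehicle-only cultures of the same strain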; settings: S. cerevisiae rad50 strain growth inhibition, active compounds read high
# Summary of the method: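 Genetically altered yeast (DNA repair pathway); compound treatment; growth inhibition vs vehicle ctrl.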
# [2] = NCI Yeast Anticancer Drug Screen. Data for the mec2-1 strain (AID 157); settings: S. cerevisiae mec2-1 strain, active compounds read high
# Summary of the method: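 Growth inhibition is read against vehicle-treated controls after compound exposure of the mec2-1 yeast strain, which is defective in DNA damage repair or cell cycle control.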
# [3] = NCI Yeast Anticancer Drug Screen. Data for the sgs1 mgt1 strain (AID 161);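 further: 0% = growth of cultures given vehicle only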; settings: S. cerevisiae sgs1 mgt1 strain, active compounds read high
# Summary of the method: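 Compounds are added to genetically altered yeast, and growth is compared with cultures given vehicle alone to give percent inhibition.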
# [4] = NCI Yeast Anticancer Drug Screen. Data for the cln2 rad14 strain (AID 165);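 further: 0% = growth equal to vehicle treated cultures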; settings: S. cerevisiae cln2 rad14 strain, active compounds read high
# Summary of the method: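 Growth inhibition, relative to vehicle-treated controls, is the read-out. The test organism is a yeast strain with defined genetic alterations, cln2 rad14.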
# [5] = NCI Yeast Anticancer Drug Screen. Data for the bub3 strain (AID 167); settings: S. cerevisiae bub3 mutant strain, active compounds read high
# Summary of the method: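 Yeast carrying a defined mutation is treated with each compound, and growth is compared with that of vehicle-exposed cells to give inhibition.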
# [6] = NCI Yeast Anticancer Drug Screen. Data for the mlh1 rad18 strain (AID 175); settings: S. cerevisiae mlh1 rad18 strain growth inhibition, active compounds read high
# Summary of the method: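 Cells of a genetically altered yeast strain, deficient in DNA damage repair, were treated with compound. Their growth was then compared with that of vehicle-treated cultures to give inhibition.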
# [7] = at 5.0 µM (retest, dose inferred, filed as 0.5)
# [8] = at 50.0 µM (retest, dose inferred, filed as 5.0)
Structure (SMILES),"growth inhibition [1, 7]","growth inhibition [1, 8]",growth inhibition ([1]; at 50.0 µM),"growth inhibition [2, 7]","growth inhibition [2, 8]",growth inhibition ([2]; at 50.0 µM),"growth inhibition [3, 7]","growth inhibition [3, 8]",growth inhibition ([3]; at 50.0 µM),"growth inhibition [4, 7]","growth inhibition [4, 8]",growth inhibition ([4]; at 50.0 µM),"growth inhibition [5, 7]","growth inhibition [5, 8]",growth inhibition ([5]; at 50.0 µM),"growth inhibition [6, 7]","growth inhibition [6, 8]",growth inhibition ([6]; at 50.0 µM)
Nc1c(C(=O)Nc2ccccc2)[n+]([O-])c2ccccc2[n+]1[O-],-2% (inactive),73% (active),98.2% (active),-3% (inactive),60% (inactive),97.7% (active),1% (inactive),88% (active),98% (active),-8% (inactive),78% (active),97.2% (active),-4% (inactive),90% (active),98.7% (active),-4% (inactive),91% (active),98.2% (active)
O=C(CC(C[N+](=O)[O-])c1ccc2c(c1)OCO2)c1ccccc1 (configuration not stated),0% (inactive),-3% (inactive),-12.5% (inactive),9% (inactive),17% (inactive),17.1% (inactive),-1% (inactive),-50% (inactive),33.9% (inactive),4% (inactive),16% (inactive),4.65% (inactive),18% (inactive),45% (inactive),88.2% (active),-4% (inactive),9% (inactive),45.1% (inactive)
CCCCN(Cc1ccccc1)CC(O)c1cc2c(c3ccccc13)CCCC2 (configuration not stated),-2% (inactive),85% (active),95.9% (active),9% (inactive),89% (active),80% (active),0% (inactive),95% (active),93.2% (active),-7% (inactive),59% (inactive),92.2% (active),-7% (inactive),84% (active),76.1% (active),18% (inactive),92% (active),92.8% (active)
O=c1[nH]c(Cc2ccccc2)nc2c1sc1nc3ccccc3n12,36% (inactive),86% (active),25.2% (inactive),9% (inactive),56% (inactive),-1.95% (inactive),19% (inactive),92% (active),-34.2% (inactive),28% (inactive),81% (active),-2.85% (inactive),8% (inactive),89% (active),-33.4% (inactive),18% (inactive),83% (active),-7.45% (inactive)
c1ccc(-c2c3ccccc3cc3ccc4ccccc4c23)nc1,8% (inactive),48% (inactive),78.7% (active),-6% (inactive),40% (inactive),52.9% (inactive),0% (inactive),-42% (inactive),62.3% (inactive),10% (inactive),45% (inactive),49.5% (inactive),3% (inactive),71% (active),71% (active),-8% (inactive),43% (inactive),81.2% (active)
c1ccc([P+](c2ccccc2)(c2ccccc2)C2c3ccccc3-c3ccccc32)cc1,68% (inactive),98% (active),91.2% (active),55% (inactive),98% (active),92.8% (active),86% (active),99% (active),89.5% (active),31% (inactive),97% (active),88.5% (active),57% (inactive),99% (active),86.5% (active),69% (inactive),98% (active),86.2% (active)
O=C1OC(=O)C2C(c3ccccc3)=C(c3ccccc3)C(c3ccccc3)=C(c3ccccc3)C12 (configuration not stated),37% (inactive),77% (active),61% (inactive),35% (inactive),72% (active),50% (inactive),33% (inactive),62% (inactive),54.4% (inactive),32% (inactive),67% (inactive),76.2% (active),29% (inactive),63% (inactive),56% (inactive),47% (inactive),81% (active),62% (inactive)
CC(=O)OCc1ccc2c(c1)C(O)NC(=O)O2 (configuration not stated),8% (inactive),45% (inactive),36% (inactive),2% (inactive),13% (inactive),21.9% (inactive),13% (inactive),69% (inactive),51.8% (inactive),-5% (inactive),18% (inactive),16.2% (inactive),0% (inactive),-7% (inactive),-23.1% (inactive),43% (inactive),88% (active),55.6% (inactive)
CCN(CC)C(=S)N/N=C(\C)c1cccc(C)n1,84% (active),100% (active),88.7% (active),82% (active),99% (active),91.7% (active),62% (inactive),99% (active),85.3% (active),82% (active),99% (active),89.4% (active),87% (active),99% (active),88.9% (active),81% (active),99% (active),85.8% (active)
CCOC(=O)Oc1ccc(C)cc1[N+](=O)[O-],-1% (inactive),13% (inactive),67.6% (inactive),-4% (inactive),1% (inactive),31.1% (inactive),-1% (inactive),2% (inactive),47.5% (inactive),2% (inactive),12% (inactive),55.6% (inactive),-1% (inactive),4% (inactive),23.6% (inactive),-3% (inactive),20% (inactive),88.3% (active)
COC1=Nc2ccccc2/C=C\c2ccccc21,-136% (inactive),-77% (inactive),78.5% (active),-50% (inactive),-57% (inactive),82.2% (active),-67% (inactive),-53% (inactive),67.7% (inactive),-49% (inactive),-60% (inactive),25.2% (inactive),-62% (inactive),-85% (inactive),43.7% (inactive),-124% (inactive),-118% (inactive),69.5% (inactive)
O=c1[nH][nH]c(=O)c2c1nc(SCc1ccccc1)n2Cc1ccccc1,-3% (inactive),-4% (inactive),8.05% (inactive),-3% (inactive),5% (inactive),-10.9% (inactive),-1% (inactive),2% (inactive),1.25% (inactive),-3% (inactive),-4% (inactive),75.8% (active),-6% (inactive),-4% (inactive),2.3% (inactive),-2% (inactive),7% (inactive),9.45% (inactive)
[Cl][Ge]([c]1ccccc1)[c]1ccccc1.[Cl][Ge]([c]1ccccc1)[c]1ccccc1,22% (inactive),73% (active),33.4% (inactive),19% (inactive),79% (active),41.5% (inactive),23% (inactive),80% (active),55.1% (inactive),4% (inactive),70% (active),-4.65% (inactive),16% (inactive),80% (active),34.5% (inactive),12% (inactive),78% (active),76.3% (active)
CC(c1ccc2ccccc2c1)c1c(F)cccc1C(=O)O (configuration not stated),2% (inactive),50% (inactive),98.7% (active),0% (inactive),54% (inactive),98.3% (active),0% (inactive),12% (inactive),97.2% (active),-4% (inactive),64% (inactive),98.6% (active),-9% (inactive),41% (inactive),97.6% (active),-16% (inactive),61% (inactive),98.5% (active)
Cn1cnc([N+](=O)[O-])c1Sc1nc2ccccc2s1,57% (inactive),96% (active),91.3% (active),38% (inactive),98% (active),92.3% (active),51% (inactive),97% (active),92.1% (active),35% (inactive),74% (active),90.7% (active),45% (inactive),97% (active),91.4% (active),64% (inactive),98% (active),90% (active)
CCCC(=S)N1CCOCC1,-1% (inactive),-2% (inactive),-23.9% (inactive),-1% (inactive),1% (inactive),-4.05% (inactive),-1% (inactive),-1% (inactive),-3.95% (inactive),-10% (inactive),-4% (inactive),33.2% (inactive),-1% (inactive),-1% (inactive),12.4% (inactive),-2% (inactive),-3% (inactive),26.6% (inactive)
COc1ccc(/C=C2\CN(C)C/C(=C\c3ccc(OC)cc3)C2=O)cc1,22% (inactive),75% (active),14.2% (inactive),18% (inactive),79% (active),21.6% (inactive),3% (inactive),87% (active),31.9% (inactive),15% (inactive),70% (active),38.8% (inactive),3% (inactive),85% (active),30.8% (inactive),25% (inactive),87% (active),26.9% (inactive)
O=[N+]([O-])C(=C(Nc1ccccc1)Nc1ccccc1)/C(Cl)=C(\Cl)Br,-7% (inactive),99% (active),98.7% (active),11% (inactive),99% (active),99.5% (active),6% (inactive),99% (active),99.3% (active),22% (inactive),99% (active),99.3% (active),-11% (inactive),99% (active),99.2% (active),32% (inactive),99% (active),99.2% (active)
N=c1n(CC(=O)NC23CC4CC(CC(C4)C2)C3)c2ccccc2n1Cc1ccc(Cl)cc1,33% (inactive),33% (inactive),92.5% (active),13% (inactive),13% (inactive),93.3% (active),14% (inactive),14% (inactive),93.4% (active),-2% (inactive),-2% (inactive),92.4% (active),-2% (inactive),-2% (inactive),91.4% (active),13% (inactive),13% (inactive),90.3% (active)

# From PubChem BioAssay (NCI)
